# MCF10A rereplic: inducers of DNA re-replication in MCF 10A breast cells; 350,000 tested, 2.9% active; Potency, µM (series often up to 46.1 µM), for the others: at the highest dose activity, positive = re-replication, hits mostly activators; MCF 10A DNA re-replication, Hoechst nuclear intensity, 48 h; further: potency means the concentration at half of the fitted maximal effect; % of control where 0% means no effect; nearly all actives have a fitted effect of over 50% in size
# IL1B secr inh: inhibitors of inflammasome signaling (IL-1 beta secretion). THP-1 LPS/ATP IL-1B secretion, AlphaLISA, 16 h; stronger effect = lower value. activity change, % at 57.5 µM. 360,000 tested, 4.7% active. AID 743279; in the data active means activity change below about -50%; inconclusive means mostly about -30% to -49%; further: on the % scale 0 is the no-effect control and ±100 the full control effect
#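 Secreted IL-1B measured by AlphaLISA bead assay after 16 h compound exposure of THP-1 cells; compounds (final up to 57.5 uM) added 1 h before LPS (250 ng/mL) and ATP (1.25 mM) stimulation; lower signal means less secretion.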
# KB-V1 cytotox: KB-V1 MDR subline cytotoxicity | Potency, µM (doses to about 46.1 µM), usual class: cytotoxic | AID 1347076 | 400,000 tested, 3.4% active | KB-V1 MDR cells viability, CellTiter-Glo, 72 h; further: potency means the concentration at half of the fitted maximal effect; on the % scale 0 is the no-effect control and ±100 the full control effect; nearly all actives have a fitted effect of over 60% in size
#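 Cytotoxicity toward P-gp-expressing KB-V1 cells was determined as loss of CellTiter-Glo luminescence after 72 h at 37 degrees C. Compounds were tested in quantitative HTS format across a concentration range, with curves fitted to normalized data.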
# KB-3-1 cytotox: KB-3-1 parental cell cytotoxicity; 400,000 tested, 1.4% active; Potency, µM (series often up to 46.1 µM), most hits filed as cytotoxic; AID 1347075; KB-3-1 viability, CellTiter-Glo ATP luminescence, 72 h; further: potency means the concentration at half of the fitted maximal effect; on the % scale 0 is the no-effect control and ±100 the full control effect; nearly all actives have a fitted effect of over 60% in size
#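 Cytotoxicity measured as CellTiter-Glo luminescence after 72 h at 37 C. Compound titrations were pinned onto drug-naive KB-3-1 parental adenocarcinoma cells grown in DMEM with 10% FBS, and normalized data fitted to concentration-response curves.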
# SW480 rereplic: DNA re-replication induction in SW480 cells. SW480 DNA re-replication, Hoechst DNA content imaging, 48 h. Potency, µM (highest dose often 46.1 µM), for inactives: at the highest dose re-replication activation, usual class: activators. 340,000 tested, 1.8% active. AID 624297; further: potency means the concentration at half of the fitted maximal effect; % of control where 0% means no effect; nearly all actives have a fitted effect of over 55% in size
#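 First, 250 cells per well were seeded. Next, compound or vehicle (23 nL) was pinned in, plates sat 48 hr at 37 C. Finally Hoechst was added for 40 min before fluorescence scanning.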
# Starred values were filed as active, the others as inactive; i = inactive; ? = inconclusive; / = not tested or not shown; ! = repeats disagree; [ ] = another dose, or the depositor's remark. An excerpt weighted towards active compounds, which were near 9.9% of everything screened. Unless noted, the call rests on the fitted dose curve; in most records, active means well fitted curve in the direction sought with a large enough effect; inconclusive means small, poorly fitted or top-dose-only effect, or another doubt; inactive means no such curve, though single readings can be large; an effect the other way counts as inactive or inconclusive.
SMILES,MCF10A rereplic,IL1B secr inh,KB-V1 cytotox,KB-3-1 cytotox,SW480 rereplic
COC(=O)c1ccc(CSc2ccccc2NC(=S)Nc2cccc(SC)c2)o1,/,27.7,?,i,/
O=[N+]([O-])c1ccc(O)c(C=Nc2cccc3ccccc23)c1,16.0%,18.6,i,i,0.8%
C[C@@H](C(=O)Nc1ccc2ccccc2c1)[C@H]1C[C@]1(C)[C@H](NC(=O)c1cnccn1)c1ccccc1,3.4%,-52.0*,?,i,?
Cc1ccc(-n2cc(CN(C)Cc3nccn3C)c(-c3ccc(F)cc3)n2)cc1,?,-139.4*,i,i,-1.5%
COc1ccc(Nc2ncc3c(n2)CCN(Cc2cccc(F)c2F)C3)c(OC)c1,/,/,i,?,/
CC(C)CNC(=S)NNC(=O)c1csc2ccccc12,0.5%,-25.7,14.6µM*,i,5.2%
CCN(CC)C(=O)c1c(NC(=O)c2ccccc2F)sc2c1CCC(C(C)(C)C)C2 (stereo unspecified),/,/,i,i,/
O=C(CN1CCN(c2ccccc2)CC1)Nc1ccc(Oc2ccccc2)cc1,1.0%,-10.4,23.1µM*,i,-2.0%
CC(=O)Nc1ccc(OC(=O)c2ccc(Br)c([N+](=O)[O-])c2)cc1,14.6%,-147.0*,i,i,13.1%
CCOC(=O)c1cnc2c(C)c(Cl)ccc2c1Nc1ccc(N2CCOCC2)cc1,/,/,i,i,/
O=S(=O)(c1cccc(-c2nc3ccccc3s2)c1)N1CCCC1,-1.5%,-15.4,14.6µM*,?,-3.1%
CN(CC(=O)Nc1ccc(F)c(F)c1F)C(=O)CCCSc1nc2ccccc2[nH]1,-0.9%,11.7,?,i,1.9%
c1ccc(Cc2nnc3sc(C4COc5ccccc5O4)nn23)cc1 (stereo unspecified),9.5%,-10.9,14.6µM*,i,-3.2%
COc1cccc(N2CCN(Cc3nc4ccccc4c(=O)[nH]3)CC2)c1,12.7%,9.4,i,i,-2.9%
COCC(C)n1c(C)cc(C(=O)COC(=O)c2cc(=O)[nH]c3ccccc23)c1C (stereo unspecified),7.3%,-11.6,20.6µM*,i,-3.1%
Cc1cc(SC#N)cc(C)c1NC(=O)CCl,?,-64.4*,i,i,/
Oc1ccc(Cl)cc1N=Cc1sc2ccccc2c1Cl,143.0%,-23.0,i,?,20.6µM*
C/C(=N\NC(=O)c1ccccc1OCc1ccc(F)cc1)c1ccccn1,24.0%,51.9,?,11.6µM*,2.0%
Cc1cc2c(ccc3[nH]onc32)n1,0.7%,-60.2*,i,i,-8.6%
O=C(CCn1c(=O)[nH]c2ccsc2c1=O)N1CCN(c2cccc(Cl)c2)CC1,?,-10.2,i,20.6µM*,4.8%
O=C(COC(=O)/C=C/c1ccccc1[N+](=O)[O-])NCC(F)(F)F,-2.2%,21.4,i,i,-43.2%
C=CCNc1ncnc2c1ncn2[C@H]1CN(C2CCCC2)C[C@@H](CO)O1,/,28.4,i,i,/
Nc1ccc(-c2ccc(N)c([N+](=O)[O-])c2)cc1[N+](=O)[O-],2.9%,-20.8,i,i,-41.0%
CCc1nc2ccc(C(=O)NCCN3CCNC3=O)cn2c1N(C)Cc1ccc(OC)cc1,/,-2.1,i,i,/
Cc1ccccc1NC(=O)CSc1nc(N)c(C#N)c(-c2cccs2)c1C#N,12.9%,-5.9,i,i,9.6%
SMILES,MCF10A rereplic,IL1B secr inh,KB-V1 cytotox,KB-3-1 cytotox,SW480 rereplic
Cc1ccc(C)c(NC(=O)CN2C(=O)C3(SCC(=O)N3c3ccc(C)c(C)c3)c3ccccc32)c1 (stereo unspecified),/,/,i,?,/
COc1ccc(C(=O)N2CCN(c3cccc(Cl)c3)CC2)c(OC)c1,18.4µM*,2.0,?,14.6µM*,?
Cn1c(O)c(N=NC(=O)C2COc3ccccc3O2)c2ccccc21 (stereo unspecified),0.3%,24.4,i,i,-12.7%
Cc1ccc(NC(=O)c2cnc(N3CCN(c4ccccn4)CC3)c3ccccc23)c(Br)c1,18.4µM*,-28.4,?,?,?
O=C(NC(Cc1ccccc1)C(=O)N1CCN(c2ccc(F)cc2)CC1)c1ccccc1 (stereo unspecified),/,6.8,?,i,/
O=C(Nc1nnc(-c2ccccc2Cl)o1)c1ccco1,98.9%,-0.6,16.4µM*,i,11.6µM*
Cn1c(N)c(C(=O)COC(=O)c2cc(S(=O)(=O)N3CCOCC3)ccc2F)c(=O)n(C)c1=O,?,-105.5*,/,/,?
CCn1ncc(C2C(C(=O)Nc3ccc(C)cn3)=C(C)NC3=C2C(=O)CCC3)c1C (stereo unspecified),5.5%,8.2,?,i,-0.4%
C=C1C(=O)O[C@H]2[C@H]1[C@H](OC(=O)/C(C)=C\C)C[C@]1(CO1)[C@@H]1[C@H](OC(C)=O)C=C(C)[C@]21O,3.26µM*,-103.9*,i,i,?
Fc1ccc(CNC(=S)Nc2cccc(C(F)(F)F)c2)cc1,23.2%,0.0,20.6µM*,?,0.1%
Cc1ccc(NC(=O)c2nc[nH]c2C(=O)N2CCN(C(=O)OC(C)(C)C)CC2)cc1,?,-15.5,i,i,-5.8%[9.22 µM]
CC(=O)Nc1ccc(S(=O)(=O)Nc2cccc(NC(=O)c3ccco3)c2)cc1,-0.5%,-9.1,i,i,-8.7%
C=CCn1c(SCC(=O)N(C)CC(=O)Nc2ccc(C)cc2)nnc1-c1ccncc1,-22.7%,44.4,i,i,-8.5%
Cc1cc(/C=C2/NC(=S)NC2=O)c(C)n1-c1cccnc1,?,-9.1,i,?,-4.1%
COC(=O)C=C1CCC2C3CCC4=CC(=O)C(Br)CC4(C)C3C(=O)CC12C (stereo unspecified),?,-94.6*,?,?,?
Nc1ccc(C(=O)Oc2ccccc2)c(O)c1,15.8%,/,/,/,24.3%
O=C(O)CCCNC(=O)Cc1ccccc1,0.4%,8.4,?,i,-3.0%
Cc1c(C(=O)N(Cc2ccco2)Cc2ccccc2Cl)oc2ccc(F)cc12,/,/,i,i,/
Cc1ccc2nc(-c3cccc(SC4CCCCC4)c3)c(NC3CCCCC3)n2c1,10.7%,10.0,i,i,22.0%
CCCN=C(C)c1c(-c2ccccc2)[nH]n(-c2nc3ccccc3s2)c1=O,26.8%,-5.5,8.2µM*,i,11.1%
O=C(N/N=C/c1ccc(Cl)cc1)c1n[nH]c2c1CCCC2,?,48.1,1.3µM*,4.61µM*,?
CSc1nc(N)nc(SCCS(=O)(=O)c2ccc(Cl)cc2)c1C#N,13µM*,?,?,i,?
CCn1c(NC(=O)c2ccc(F)cc2)c2ccccc2nc1=O,22.8%,-10.3,10.3µM*,?,-10.7%
COc1ccc(CNc2ncnc3sccc23)cc1OC,11.4%,19.3,16.4µM*,?,5.1%
Cc1cc(NC(=O)Cn2nc(C)c([N+](=O)[O-])c2C)no1,-0.2%,4.2,i,i,-11.5%
CC1(NC(=S)Nc2ccc3ccccc3c2)CCS(=O)(=O)C1 (stereo unspecified),-1.8%,15.4,i,i,-7.3%
